# Laboratory results published in the supplement of paper PMC6555819.
# Columns and labels:
# Experiment in all cases: PBM binding z-score (relative to random genomic background probes); higher = stronger binding; sequences stand for … in GC…GCGATTGACAGCGTAGAATGAAGG
# [1] = tested on: RARb homodimer (NR concentration 270 nM)
# Summary of the method: (§1)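 Binding buffer was PBS pH 7.4 with 2% milk, 0.02% Triton X-100, 1 mM DTT, 0.2 mg/mL BSA and 0.4 mg/ml salmon testes DNA. In it, ligand-free nuclear receptor dimers were incubated 1 h on custom Agilent 4×180K protein-binding microarrays carrying double-stranded probes. Antibodies against each partner (one per run) detected binding, and z-scores were calculated against random background probes after regression normalization of scanned fluorescence.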
# [2] = tested on: RARg:RXRa (NR concentration 270 nM, RXRa partner concentration 90 nM)
# Summary of the method: as §1
# [3] = tested on: RARg homodimer (NR concentration 270 nM)
# Summary of the method: as §1
# [4] = tested on: RXRa DBDmut IVT, anti-RXR (DBD mutation: RXRa K156A/R161A, NR concentration 90 nM)
# Summary of the method: as §1
# [5] = tested on: RXRa homodimer (NR concentration 180 nM)
# Summary of the method: as §1
# [6] = tested on: THRa:RXRa (NR concentration 90 nM, RXRa partner concentration 90 nM)
# Summary of the method: as §1
# [7] = tested on: THRa homodimer (NR concentration 90 nM)
# Summary of the method: as §1
# [8] = tested on: VDR:RXRa (NR concentration 270 nM, RXRa partner concentration 90 nM)
# Summary of the method: as §1
# [9] = tested on: VDR homodimer (NR concentration 270 nM)
# Summary of the method: as §1
Sequence,PBM binding z-score [1],PBM binding z-score [2],PBM binding z-score [3],PBM binding z-score [4],PBM binding z-score [5],PBM binding z-score [6],PBM binding z-score [7],PBM binding z-score [8],PBM binding z-score [9]
CCGACTGGGGCAAAGGTTACCAGACTCAGTACGA,2.19,3.65,1.61,-0.175,3.93,1.73,-0.362,1.64,0.000123
TCTCGGAGGACACGAAGGTCCGAGCTTTCCAGAG,0.577,0.296,1.3,0.546,-0.235,1.26,-0.0585,0.0624,-0.315
TCTGCTAGGTCAGTTGGTCAGCTTACGAGCTGCC,2.7,2.62,3.97,0.621,0.757,1.26,0.376,0.0848,-0.597
TCTTGTAGATCAACAGGAGGCTAAGAAAGATCGA,-0.642,0.0636,-0.13,0.0884,-0.111,-0.56,-1.25,-0.0159,-0.893
AGAATGAGGTTGAGATCAGGGAAACAGAATACAT,0.193,0.514,0.477,-0.1,0.612,1.35,-0.0652,0.141,0.0379
ATCGAAAGGTCGAGGTGAGTCTAGAGAAAGGGAA,2.89,4.34,4.48,0.715,4.46,3.01,0.76,3.21,0.695
ACTATTAGTAGAGACGAGGGCAACCGATAGGTTG,0.968,0.616,0.804,0.392,0.661,0.934,0.11,0.332,0.675
GCAGACAGGTGAAACGCAGGTTACTCAGGGTGGC,0.785,2.09,0.458,-0.376,1.07,1.88,-0.27,-0.128,-0.446
CATACTAGGTCACCGGAAGGTCAAAGTCCGCATG,5.62,8.44,7.45,2.21,6.33,4.43,3.31,6.08,3.9
CAAACTATGTCAAGGTCAAAGTCGGTTTGTGCCA,4.39,4.59,4.75,2.54,4.98,4.03,3.78,4.83,4.25
CCTCCAAGGTCAAGGTCAGTGAAAGAGACTCGAA,5.05,6.52,7.43,3.49,6.09,4.18,3.64,4.69,2.98
CCTCGGAGAACAACAGGAGGTCAGAGCTGCCAGA,2.85,1.99,1.83,0.121,1.86,2.02,0.641,1.47,0.996
ATTTCTAGGTAACCAAGTTCAGTGAATGCCGAAC,1.55,0.786,0.952,0.875,0.621,1.81,0.761,4.22,3.08
TAGCCTAGGTCATTAGGCCAGTATAGTACGCATC,2.93,3.47,3.8,1.54,2.1,2.4,0.34,–,0.922
CCTAGCAGGCCAACCTGGGTCACTCAAGGCTTGA,2.56,1.54,2.02,-0.209,1.23,3.63,0.233,–,-0.163
CCTTACTGGTCACTCCAGGTTATAGCATCGGAGT,1.42,0.885,1.32,0.271,0.519,3.26,1.03,–,0.805
GGACCGAGGGCAAAGTTGATAGCATCTGTCGACG,1.42,2.15,1.79,2.07,2.15,1.04,-0.484,–,1.07
CAAACTAGGTCACAGAGGTCAAGGTCCGTGCGTA,5.39,7.22,7.73,2.61,7.09,5.05,3.46,–,4.66
ACAGACGGGTGAGTGAAGGTAACTCAGCTGGACG,0.0268,-0.0676,0.0149,-0.71,0.204,1.45,-0.184,–,-0.714
GATACCGGGTCAAGGCCAGAGTACGCGTATTGAT,3.05,4.34,3.93,0.478,4.58,3.49,1.25,–,1.07
TTACCAAGGTGAAAGGTCGTTGGTGCACGCCTTG,2.87,4.49,1.81,0.82,6.07,3.48,0.937,–,1.86
CCTACTGGGCCATTCAGCGGTCATTGATCATATG,1.85,1.97,1.02,-0.0941,-0.0428,0.283,0.0718,–,0.166
ATATCTAGGTAACCAAGTTCAGTGAATGCCGAAC,1.55,0.963,0.923,0.824,0.83,1.58,0.613,–,2.63
GCTATTTGGTCAGTAAAAGGTCACACACCGGTCG,5.41,5.36,4.76,0.964,5.44,3.91,2.43,–,2
ACTAACAGGCCAAGTTTGGGTCACTCAAACAAAG,2.55,2.88,2.24,0.278,0.882,2.73,1.26,–,0.351
GCTAGTTGGTCAGTAAAAGGTCACAAACCGGTCG,4.94,4.99,4.28,0.203,4.8,3.32,1.15,–,1.71
ATATGTAGGTTACATCCGGGTCAATCAGGCTATG,3.12,3.95,2.2,0.665,3.37,3.8,2.33,–,1.72
